# From the supplement of paper PMC4466140
# Tests used:
# Assay in all cases: SPOT peptide array binding signal intensity (averaged, normalized) (arbitrary units (background-subtracted, floor 0; scale differs between SH3 domains)); higher = stronger binding of the SH3 domain to the peptide
# AgAbp1 = biological target: AgAbp1
# How it was run: (§1)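 Spot intensities were captured after detection with anti-GST antibody, an HRP-linked anti-mouse secondary and luminol, and quantified with Genespotter. The probes were GST-fused SH3 domains from four yeast species, produced in E. coli BL21(DE3), purified on glutathione Sepharose and incubated at 10 μg/ml overnight at 4°C on cellulose-bound synthetic 15-mer peptides with cysteines replaced by serines. Binding signal is the normalized, background-subtracted spot intensity averaged over replicates, and its arbitrary units differ between domains.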
# AgBbc1 = biological target: AgBbc1
# How it was run: as §1
# AgBem1-D1 = biological target: AgBem1-D1
# How it was run: as §1
# AgBzz1-D1 = biological target: AgBzz1-D1
# How it was run: as §1
# AgBzz1-D2 = biological target: AgBzz1-D2
# How it was run: as §1
# AgCyk3 = biological target: AgCyk3
# How it was run: as §1
# AgFus1 = biological target: AgFus1
# How it was run: as §1
# AgHof1 = biological target: AgHof1
# How it was run: as §1
# AgHse1 = biological target: AgHse1
# How it was run: as §1
# AgLsb1 = biological target: AgLsb1
# How it was run: as §1
# AgLsb4 = biological target: AgLsb4
# How it was run: as §1
# AgMyo5 = biological target: AgMyo5
# How it was run: as §1
# AgNbp2 = biological target: AgNbp2
# How it was run: as §1
# AgRvs167 = biological target: AgRvs167
# How it was run: as §1
# AgSho1 = biological target: AgSho1
# How it was run: as §1
# AgSla1-D1-D2 = biological target: AgSla1-D1-D2
# How it was run: as §1
# AgSla1-D3 = biological target: AgSla1-D3
# How it was run: as §1
# CaAbp1-D1 = biological target: CaAbp1-D1
# How it was run: as §1
# CaAbp1-D2 = biological target: CaAbp1-D2
# How it was run: as §1
# CaBbc1 = biological target: CaBbc1
# How it was run: as §1
# CaBem1-D1 = biological target: CaBem1-D1
# How it was run: as §1
# CaBzz1-D1 = biological target: CaBzz1-D1
# How it was run: as §1
# CaBzz1-D2 = biological target: CaBzz1-D2
# How it was run: as §1
# CaCyk3 = biological target: CaCyk3
# How it was run: as §1
# CaFus1 = biological target: CaFus1
# How it was run: as §1
# CaHof1 = biological target: CaHof1
# How it was run: as §1
# CaHse1 = biological target: CaHse1
# How it was run: as §1
# CaLsb1 = biological target: CaLsb1
# How it was run: as §1
# CaLsb4 = biological target: CaLsb4
# How it was run: as §1
# CaMyo5 = biological target: CaMyo5
# How it was run: as §1
# CaNbp2 = biological target: CaNbp2
# How it was run: as §1
# CaRvs167 = biological target: CaRvs167
# How it was run: as §1
# CaRvs167-3 = biological target: CaRvs167-3
# How it was run: as §1
# CaSho1 = biological target: CaSho1
# How it was run: as §1
# CaSla1-D1-D2 = biological target: CaSla1-D1-D2
# How it was run: as §1
# CaSla1-D3 = biological target: CaSla1-D3
# How it was run: as §1
# ScAbp1 = biological target: ScAbp1
# How it was run: as §1
binder,measurement,setting,value
TKPTPPPKPSHLKPK,SPOT peptide array binding signal intensity,AgAbp1,784
same,SPOT peptide array binding signal intensity,AgBbc1,125
same,SPOT peptide array binding signal intensity,AgBem1-D1,≤ 0
same,SPOT peptide array binding signal intensity,AgBzz1-D1,150
same,SPOT peptide array binding signal intensity,AgBzz1-D2,13
same,SPOT peptide array binding signal intensity,AgCyk3,0.5
same,SPOT peptide array binding signal intensity,AgFus1,≤ 0
same,SPOT peptide array binding signal intensity,AgHof1,3.5
same,SPOT peptide array binding signal intensity,AgHse1,18
same,SPOT peptide array binding signal intensity,AgLsb1,0.5
same,SPOT peptide array binding signal intensity,AgLsb4,≤ 0
same,SPOT peptide array binding signal intensity,AgMyo5,≤ 0
same,SPOT peptide array binding signal intensity,AgNbp2,≤ 0
same,SPOT peptide array binding signal intensity,AgRvs167,2.67
same,SPOT peptide array binding signal intensity,AgSho1,72
same,SPOT peptide array binding signal intensity,AgSla1-D1-D2,≤ 0
same,SPOT peptide array binding signal intensity,AgSla1-D3,≤ 0
same,SPOT peptide array binding signal intensity,CaAbp1-D1,655
same,SPOT peptide array binding signal intensity,CaAbp1-D2,1210
same,SPOT peptide array binding signal intensity,CaBbc1,159
same,SPOT peptide array binding signal intensity,CaBem1-D1,≤ 0
same,SPOT peptide array binding signal intensity,CaBzz1-D1,1030
same,SPOT peptide array binding signal intensity,CaBzz1-D2,357
same,SPOT peptide array binding signal intensity,CaCyk3,≤ 0
same,SPOT peptide array binding signal intensity,CaFus1,≤ 0
same,SPOT peptide array binding signal intensity,CaHof1,1.5
same,SPOT peptide array binding signal intensity,CaHse1,5.75
same,SPOT peptide array binding signal intensity,CaLsb1,0.5
same,SPOT peptide array binding signal intensity,CaLsb4,≤ 0
same,SPOT peptide array binding signal intensity,CaMyo5,1
same,SPOT peptide array binding signal intensity,CaNbp2,≤ 0
same,SPOT peptide array binding signal intensity,CaRvs167,4
same,SPOT peptide array binding signal intensity,CaRvs167-3,6
same,SPOT peptide array binding signal intensity,CaSho1,44.5
same,SPOT peptide array binding signal intensity,CaSla1-D1-D2,9.5
same,SPOT peptide array binding signal intensity,CaSla1-D3,0.5
same,SPOT peptide array binding signal intensity,ScAbp1,1010
